Hit rate of the full screen: of about 5,500 compounds, about 2,000 (36%) were called active. About 18% were inconclusive and are not listed. Cut-off read from the data, not from the text of the source: active = normalized growth mostly below about 0.91 (no sharp cut-off); inconclusive = no clear call, values can overlap the other calls; inactive = mostly above about 0.92. The list shows a part of the results.
Experiment: chemical genetic growth profiling, strain panel (AID 1159580);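 note: tested at 20 µM; growth read once vehicle control cultures reached saturation at 30 °C; 1 = growth at the plate median or of vehicle wells; lower values mean less growth of the strain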
Details: growth OD

Measured: normalized growth

CC[C@H](CCC(C)[C@H]1CCC2C3CCC4C[C@@H](O)CC[C@]4(C)C3CC[C@@]21C)C(C)C (stereo partly drawn)
inactive: S. cerevisiae deletion strains, locus YKL009W, strain mrt4, active compounds read low 1.02 | S. cerevisiae deletion strains, locus YKL068W, active compounds read low 1.01 | S. cerevisiae deletion strains, locus YKL085W, strain MDH1 (second series), active compounds read low 1.01 | S. cerevisiae deletion strains, locus YKL085W, strain MDH1, active compounds read low 1.01 | S. cerevisiae deletion strains, locus YKL160W, strain elf1, active compounds read low 1.02 | S. cerevisiae deletion strains, locus YKR001C, strain vps1, active compounds read low 1.04 | S. cerevisiae deletion strains, locus YKR026C, strain gcn3, active compounds read low 0.988 | S. cerevisiae deletion strains, locus YKR091W, strain srl3, active compounds read low 0.992 | S. cerevisiae deletion strains, locus YLL001W, strain dnm1, active compounds read low 1.01 | S. cerevisiae deletion strains, locus YLL026W, active compounds read low 0.991 | S. cerevisiae deletion strains, locus YLL041C, strain sdh2, active compounds read low 0.969 | S. cerevisiae deletion strains, locus YLR027C, strain aat2, active compounds read low 0.987 | S. cerevisiae deletion strains, locus YLR039C, strain RIC1, active compounds read low 0.995 | S. cerevisiae deletion strains, locus YLR058C, strain SHM2, active compounds read low 1.01 | S. cerevisiae deletion strains, locus YLR102C, strain apc9, active compounds read low 1.01 | S. cerevisiae deletion strains, locus YLR113W, strain HOG1, active compounds read low 0.991 | S. cerevisiae deletion strains, locus YLR221C, strain rsa3, active compounds read low 1.03 | S. cerevisiae deletion strains, locus YLR258W, strain gsy2, active compounds read low 0.988 | S. cerevisiae deletion strains, locus YLR262C, strain YPT6 (second series), active compounds read low 0.97 | S. cerevisiae deletion strains, locus YLR262C, strain YPT6, active compounds read low 1.02 | S. cerevisiae deletion strains, locus YLR268W, strain sec22, active compounds read low 1.02 | S. cerevisiae deletion strains, locus YLR320W, strain mms22, active compounds read low 1.02 | S. cerevisiae deletion strains, locus YLR330W, strain CHS5, active compounds read low 1.01 | S. cerevisiae deletion strains, locus YLR342W, strain FKS1 (second series), active compounds read low 1.01 | S. cerevisiae deletion strains, locus YLR342W, strain FKS1, active compounds read low 0.978 | S. cerevisiae deletion strains, locus YLR357W, strain rsc2, active compounds read low 0.98 | S. cerevisiae deletion strains, locus YLR370C, strain arc18, active compounds read low 0.98 | S. cerevisiae deletion strains, locus YLR371W, strain rom2, active compounds read low 1.01 | S. cerevisiae deletion strains, locus YLR384C, strain iki3, active compounds read low 0.986 | S. cerevisiae deletion strains, locus YLR418C, strain cdc73, active compounds read low 1 | S. cerevisiae deletion strains, locus YML016C, strain PPZ1, active compounds read low 1.01 | S. cerevisiae deletion strains, locus YML032C, strain rad52, active compounds read low 1.01 | S. cerevisiae deletion strains, locus YML120C, strain ndi1, active compounds read low 0.989 | S. cerevisiae deletion strains, locus YML124C, strain tub3, active compounds read low 1.01 | S. cerevisiae deletion strains, locus YMR058W, strain fet3, active compounds read low 0.967 | S. cerevisiae deletion strains, locus YMR078C, strain ctf18, active compounds read low 1.01 | S. cerevisiae deletion strains, locus YMR125W, strain sto1, active compounds read low 0.969 | S. cerevisiae deletion strains, locus YMR129W, active compounds read low 0.982 | S. cerevisiae deletion strains, locus YMR205C, strain PFK2, active compounds read low 1.01 | S. cerevisiae deletion strains, locus YMR223W, strain ubp8, active compounds read low 0.988 | S. cerevisiae deletion strains, locus YMR231W, strain pep5, active compounds read low 0.975 | S. cerevisiae deletion strains, locus YMR263W, strain SAP30, active compounds read low 1.01 | S. cerevisiae deletion strains, locus YMR307W, strain GAS1, active compounds read low 0.973 | S. cerevisiae deletion strains, locus YNL067W, strain RPL9B, active compounds read low 1 | S. cerevisiae deletion strains, locus YNL071W, strain lat1, active compounds read low 0.974 | S. cerevisiae deletion strains, locus YNL153C, strain GIM3, active compounds read low 1 | S. cerevisiae deletion strains, locus YNL183C, strain NPR1, active compounds read low 0.974 | S. cerevisiae deletion strains, locus YNL209W, strain ssb2, active compounds read low 1 | S. cerevisiae deletion strains, locus YNL233W, strain BNI4, active compounds read low 1 | S. cerevisiae deletion strains, locus YNL248C, strain rpa49, active compounds read low 0.975 | S. cerevisiae deletion strains, locus YNL250W, strain rad50, active compounds read low 1 | S. cerevisiae deletion strains, locus YNL271C, strain bni1, active compounds read low 1.01 | S. cerevisiae deletion strains, locus YNL298W, strain CLA4, active compounds read low 1.02 | S. cerevisiae deletion strains, locus YNL307C, strain MCK1, active compounds read low 1.01 | S. cerevisiae deletion strains, locus YNL322C, strain KRE1 (second series), active compounds read low 0.982 | S. cerevisiae deletion strains, locus YNL322C, strain KRE1, active compounds read low 1 | S. cerevisiae deletion strains, locus YNR049C, strain mso1, active compounds read low 0.984 | S. cerevisiae deletion strains, locus YNR052C, strain pop2, active compounds read low 1.02 | S. cerevisiae deletion strains, locus YOL012C, strain htz1 0.67 | S. cerevisiae deletion strains, locus YOL147C, strain pex11, active compounds read low 1 | S. cerevisiae deletion strains, locus YOR001W, strain rrp6, active compounds read low 0.949 | S. cerevisiae deletion strains, locus YOR061W, strain CKA2, active compounds read low 1.02 | S. cerevisiae deletion strains, locus YOR069W, strain VPS5, active compounds read low 1.01 | S. cerevisiae deletion strains, locus YOR070C, strain gyp1, active compounds read low 1.02 | S. cerevisiae deletion strains, locus YOR080W, strain dia2, active compounds read low 0.988 | S. cerevisiae deletion strains, locus YOR083W, strain WHI5, active compounds read low 1.03 | S. cerevisiae deletion strains, locus YOR106W, strain vam3, active compounds read low 0.998 | S. cerevisiae deletion strains, locus YOR136W, strain idh2, active compounds read low 1.01 | S. cerevisiae deletion strains, locus YOR144C, strain elg1, active compounds read low 1.01 | S. cerevisiae deletion strains, locus YOR184W, strain ser1, active compounds read low 1.02 | S. cerevisiae deletion strains, locus YOR231W, strain MKK1, active compounds read low 1.01 | S. cerevisiae deletion strains, locus YOR265W, strain rbl2, active compounds read low 1.02 | S. cerevisiae deletion strains, locus YOR270C, strain vph1, active compounds read low 0.979 | S. cerevisiae deletion strains, locus YOR290C, strain snf2, active compounds read low 0.995 | S. cerevisiae deletion strains, locus YOR316C, strain cot1, active compounds read low 1.01 | S. cerevisiae deletion strains, locus YPL051W, strain arl3, active compounds read low 0.995 | S. cerevisiae deletion strains, locus YPL055C, strain LGE1, active compounds read low 1 | S. cerevisiae deletion strains, locus YPL078C, strain atp4, active compounds read low 0.989 | S. cerevisiae deletion strains, locus YPL106C, strain sse1, active compounds read low 0.994 | S. cerevisiae deletion strains, locus YPL240C, strain hsp82, active compounds read low 0.987 | S. cerevisiae deletion strains, locus YPL241C, strain CIN2, active compounds read low 1 | S. cerevisiae deletion strains, locus YPL256C, strain CLN2, active compounds read low 1.02 | S. cerevisiae deletion strains, locus YPR119W, strain clb2, active compounds read low 1.01 | S. cerevisiae deletion strains, locus YPR141C, strain kar3, active compounds read low 1.01 | S. cerevisiae deletion strains, locus YPR163C, strain tif3, active compounds read low 1.01 | S. cerevisiae deletion strains, locus YPR167C, strain met16, active compounds read low 1 | S. cerevisiae deletion strains, strain wtn01, active compounds read low 1.02 | S. cerevisiae strains, strain wild type, active compounds read low 1.01
